Measured values from the supplement of paper PMC10849652.
The full data set covers some 8,800 targets. This sample favours those with a hit. About 0.5% of all pairs of compound and target were hits.

Experiments:
Assay in all cases: log2 fold change, soluble protein after heating vs DMSO (PISA); higher = thermal stabilisation; K562 lysate, 10 uM; active = over 0.2 and 3.5 SD of the protein, either way, in both replicates (recomputed)
erlotinib = compound: C#Cc1cccc(Nc2ncnc3cc(OCCOC)c(OCCOC)cc23)c1 [erlotinib]
Outline: (§1)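 Following dounce homogenisation of K562 pellets in PBS pH 7.4 with 1 mM MgCl2, crude extract at 1 mg/mL protein was incubated for 30 min with 10 μM compound. Aliquots were then heated for 3 min over 48°C-58°C and pooled, NP-40 was added to 0.5% at 4°C, and soluble protein was recovered as the supernatant at 21,000xg for 90 min. Channel-sum-equalised TMTpro 16plex LC-MS/MS quantified this protein. Each value, from duplicates, is a log-two fold change in thermal stability relative to solvent controls.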

[1] = compound: C/C(=N\NC(=O)C1=CC(=CC=C1)S(=O)(=O)N2CCOCC2)/C3=C(C=CC(=C3)Cl)O
Outline: as §1

[2] = compound: C1=CC(=CC=C1C2=NC3=C(N2)C=C(C=C3)C(=O)N)OC4=CC=C(C=C4)Cl
Outline: as §1

[3] = compound: C1=CC2=C(C=CC(=C2)/C=C\3/C(=O)NC(=NCC4=CC=CS4)S3)N=C1
Outline: as §1

[4] = compound: C1=CC2=NC=CN=C2C=C1/C=C/3\C(=O)NC(=O)S3
Outline: as §1

[5] = compound: C1=CC=C(C=C1)C2=NC(=C(N2)C3=CC=NC=C3)C4=CC(=C(C=C4)Cl)O
Outline: as §1

[6] = compound: C1=CC=C2C(=C1)C3=NNC4=CC=CC(=C43)C2=O
Outline: as §1

[7] = compound: C1CCN(C1)C(=O)NC2=CC=CC(=C2)NC3=NC=C(C(=N3)NCCC4=CN=CN4)Br
Outline: as §1

[8] = compound: C1CN(CCC1(CC2=CC=C(C=C2)Cl)N)C3=NC=NC4=C3C=CN4
Outline: as §1

IRAK-1-4 Inhibitor I = compound: C1COCCN1CCN2C3=CC=CC=C3N=C2NC(=O)C4=CC(=CC=C4)[N+](=O)[O-] [IRAK-1-4 Inhibitor I]
Outline: as §1

ibrutinib = compound: C=CC(=O)N1CCC[C@@H](n2nc(-c3ccc(Oc4ccccc4)cc3)c3c(N)ncnc32)C1 [ibrutinib]
Outline: as §1

[9] = compound: CC(=O)c1cnc2ccc(-c3cc(Cl)c(O)c(Cl)c3)nc2c1N[C@H]1CC[C@H](CN(C)C)CC1
Outline: as §1

ralimetinib = compound: CC(C)(C)Cn1c(N)nc2ccc(-c3[nH]c(C(C)(C)C)nc3-c3ccc(F)cc3)nc21 [ralimetinib]
Outline: as §1

[10] = compound: CC(C)(O)CC(=O)NCCn1ccc2ncnc(Nc3ccc(Oc4cccc(C(F)(F)F)c4)c(Cl)c3)c21
Outline: as §1

[11] = compound: CC(C)C1=C2N=C(C=C(N2N=C1)NCC3=CC=CC=C3)NCCCCCCN
Outline: as §1

[12] = compound: CC1=C(C(CC(=O)N1)C2=CC=C(C=C2)C(F)(F)F)C(=O)NC3=C(C=C4C(=C3)C=NN4)F
Outline: as §1

[13] = compound: CC1=C(C2=C(C=C1)C(=O)C3=CC=CC=C3N2CCCN)C
Outline: as §1

[14] = compound: CC1=C(C=C(C=C1)NC(=O)C2=CC(=CC=C2)C(C)(C)C#N)NC3=CC4=C(C=C3)N=CN(C4=O)C
Outline: as §1

[15] = compound: CC1=C(C=C(C=C1)NC(=O)C2=CC(=CC=C2)N(C)C)NC(=O)C3=CC=C(C=C3)O
Outline: as §1

[16] = compound: CC1=CC=C(C=C1)SC2=C3C=C(SC3=CN=C2)C(=O)N
Outline: as §1

Measured: log2 fold change

SEC61G (UniProt P60059)
Chain of UniProt P60059 (P60059 whole entry, looked up): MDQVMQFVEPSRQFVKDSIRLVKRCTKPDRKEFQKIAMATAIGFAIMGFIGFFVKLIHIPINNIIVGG
inactive: erlotinib 0.065 | [1] -0.196 | [2] -0.111 | [3] 0.032 | [4] 0.043 | [5] 0.032 | [6] -0.126 | [7] -0.096 | [8] 0.065 | IRAK-1-4 Inhibitor I 0.083 | ibrutinib 0.037 | [9] 0 | ralimetinib -0.019 | [10] -0.229 | [11] -0.052 | [12] -0.081 | [13] -0.053 | [14] 0.071 | [15] 0.004 | [16] 0.052

RIC1 (UniProt Q4ADV7)
inactive: erlotinib 0 | [1] -0.239 | [2] -0.074 | [3] 0.025 | [4] -0.176 | [5] 0.044 | [6] 0.035 | [7] 0.038 | [8] 0.057 | IRAK-1-4 Inhibitor I 0.022 | ibrutinib -0.129 | [9] -0.052 | ralimetinib 0.046 | [10] -0.074 | [11] 0.038 | [12] -0.032 | [13] -0.065 | [14] 0.113 | [15] 0.027 | [16] -0.006

S100A11 (UniProt P31949)
inactive: erlotinib 0.02 | [1] 0.034 | [2] 0.02 | [3] -0.008 | [4] -0.028 | [5] -0.009 | [6] -0.055 | [7] 0.071 | [8] 0.074 | IRAK-1-4 Inhibitor I -0.025 | ibrutinib -0.011 | [9] -0.049 | ralimetinib -0.009 | [10] -0.017 | [11] -0.02 | [12] -0.024 | [13] 0.003 | [14] 0.058 | [15] 0.028 | [16] 0.037

SASS6 (UniProt Q6UVJ0)
Chain of UniProt Q6UVJ0 (Q6UVJ0 whole entry, looked up): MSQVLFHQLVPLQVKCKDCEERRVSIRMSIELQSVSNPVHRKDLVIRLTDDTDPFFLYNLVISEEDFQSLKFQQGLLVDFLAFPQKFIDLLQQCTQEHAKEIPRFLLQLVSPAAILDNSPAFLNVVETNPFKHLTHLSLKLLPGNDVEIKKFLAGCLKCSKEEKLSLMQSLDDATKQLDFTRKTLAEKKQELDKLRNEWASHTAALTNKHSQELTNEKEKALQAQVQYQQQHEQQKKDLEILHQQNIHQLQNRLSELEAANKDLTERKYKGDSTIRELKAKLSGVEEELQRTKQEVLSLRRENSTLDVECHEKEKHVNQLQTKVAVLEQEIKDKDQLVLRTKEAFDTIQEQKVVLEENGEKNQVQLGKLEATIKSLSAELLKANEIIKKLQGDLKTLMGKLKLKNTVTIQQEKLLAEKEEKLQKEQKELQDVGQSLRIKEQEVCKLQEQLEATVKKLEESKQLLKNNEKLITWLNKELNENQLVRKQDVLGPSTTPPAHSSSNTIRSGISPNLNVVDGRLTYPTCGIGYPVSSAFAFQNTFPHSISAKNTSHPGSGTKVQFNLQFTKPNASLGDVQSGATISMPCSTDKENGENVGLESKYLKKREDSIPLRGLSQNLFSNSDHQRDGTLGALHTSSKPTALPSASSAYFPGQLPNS
inactive: erlotinib 0.024 | [1] 0.016 | [2] 0.028 | [3] -0.019 | [4] -0.009 | [5] 0.015 | [6] -0.023 | [7] -0.012 | [8] 0 | IRAK-1-4 Inhibitor I -0.021 | ibrutinib -0.006 | [9] 0.023 | ralimetinib -0.006 | [10] -0.056 | [11] -0.017 | [12] 0.024 | [13] 0.007 | [14] 0.015 | [15] 0.001 | [16] -0.021

REXO4 (UniProt Q9GZR2)
Chain of UniProt Q9GZR2 (Q9GZR2 whole entry, looked up): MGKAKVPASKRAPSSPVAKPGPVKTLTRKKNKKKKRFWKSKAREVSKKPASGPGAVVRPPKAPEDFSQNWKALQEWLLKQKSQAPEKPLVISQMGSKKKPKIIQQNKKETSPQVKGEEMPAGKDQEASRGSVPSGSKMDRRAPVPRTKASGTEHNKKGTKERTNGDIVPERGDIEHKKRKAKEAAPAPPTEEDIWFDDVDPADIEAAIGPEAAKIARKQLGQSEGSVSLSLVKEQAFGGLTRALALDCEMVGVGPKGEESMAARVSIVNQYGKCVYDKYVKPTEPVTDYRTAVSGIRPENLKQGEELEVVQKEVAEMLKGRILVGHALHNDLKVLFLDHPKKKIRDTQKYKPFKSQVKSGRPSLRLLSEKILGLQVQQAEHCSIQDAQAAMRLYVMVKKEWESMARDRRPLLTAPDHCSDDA
inactive: erlotinib -0.041 | [1] -0.195 | [2] -0.041 | [3] -0.084 | [4] -0.052 | [5] 0.027 | [6] -0.033 | [7] -0.022 | [8] 0.003 | IRAK-1-4 Inhibitor I -0.027 | ibrutinib 0.014 | [9] 0.027 | ralimetinib 0.021 | [10] 0.074 | [11] -0.024 | [12] 0.023 | [13] -0.053 | [14] -0.043 | [15] 0.056 | [16] 0.008

SEC16A isoform 5 (UniProt O15027)
Chain of UniProt O15027 (O15027 whole entry, looked up): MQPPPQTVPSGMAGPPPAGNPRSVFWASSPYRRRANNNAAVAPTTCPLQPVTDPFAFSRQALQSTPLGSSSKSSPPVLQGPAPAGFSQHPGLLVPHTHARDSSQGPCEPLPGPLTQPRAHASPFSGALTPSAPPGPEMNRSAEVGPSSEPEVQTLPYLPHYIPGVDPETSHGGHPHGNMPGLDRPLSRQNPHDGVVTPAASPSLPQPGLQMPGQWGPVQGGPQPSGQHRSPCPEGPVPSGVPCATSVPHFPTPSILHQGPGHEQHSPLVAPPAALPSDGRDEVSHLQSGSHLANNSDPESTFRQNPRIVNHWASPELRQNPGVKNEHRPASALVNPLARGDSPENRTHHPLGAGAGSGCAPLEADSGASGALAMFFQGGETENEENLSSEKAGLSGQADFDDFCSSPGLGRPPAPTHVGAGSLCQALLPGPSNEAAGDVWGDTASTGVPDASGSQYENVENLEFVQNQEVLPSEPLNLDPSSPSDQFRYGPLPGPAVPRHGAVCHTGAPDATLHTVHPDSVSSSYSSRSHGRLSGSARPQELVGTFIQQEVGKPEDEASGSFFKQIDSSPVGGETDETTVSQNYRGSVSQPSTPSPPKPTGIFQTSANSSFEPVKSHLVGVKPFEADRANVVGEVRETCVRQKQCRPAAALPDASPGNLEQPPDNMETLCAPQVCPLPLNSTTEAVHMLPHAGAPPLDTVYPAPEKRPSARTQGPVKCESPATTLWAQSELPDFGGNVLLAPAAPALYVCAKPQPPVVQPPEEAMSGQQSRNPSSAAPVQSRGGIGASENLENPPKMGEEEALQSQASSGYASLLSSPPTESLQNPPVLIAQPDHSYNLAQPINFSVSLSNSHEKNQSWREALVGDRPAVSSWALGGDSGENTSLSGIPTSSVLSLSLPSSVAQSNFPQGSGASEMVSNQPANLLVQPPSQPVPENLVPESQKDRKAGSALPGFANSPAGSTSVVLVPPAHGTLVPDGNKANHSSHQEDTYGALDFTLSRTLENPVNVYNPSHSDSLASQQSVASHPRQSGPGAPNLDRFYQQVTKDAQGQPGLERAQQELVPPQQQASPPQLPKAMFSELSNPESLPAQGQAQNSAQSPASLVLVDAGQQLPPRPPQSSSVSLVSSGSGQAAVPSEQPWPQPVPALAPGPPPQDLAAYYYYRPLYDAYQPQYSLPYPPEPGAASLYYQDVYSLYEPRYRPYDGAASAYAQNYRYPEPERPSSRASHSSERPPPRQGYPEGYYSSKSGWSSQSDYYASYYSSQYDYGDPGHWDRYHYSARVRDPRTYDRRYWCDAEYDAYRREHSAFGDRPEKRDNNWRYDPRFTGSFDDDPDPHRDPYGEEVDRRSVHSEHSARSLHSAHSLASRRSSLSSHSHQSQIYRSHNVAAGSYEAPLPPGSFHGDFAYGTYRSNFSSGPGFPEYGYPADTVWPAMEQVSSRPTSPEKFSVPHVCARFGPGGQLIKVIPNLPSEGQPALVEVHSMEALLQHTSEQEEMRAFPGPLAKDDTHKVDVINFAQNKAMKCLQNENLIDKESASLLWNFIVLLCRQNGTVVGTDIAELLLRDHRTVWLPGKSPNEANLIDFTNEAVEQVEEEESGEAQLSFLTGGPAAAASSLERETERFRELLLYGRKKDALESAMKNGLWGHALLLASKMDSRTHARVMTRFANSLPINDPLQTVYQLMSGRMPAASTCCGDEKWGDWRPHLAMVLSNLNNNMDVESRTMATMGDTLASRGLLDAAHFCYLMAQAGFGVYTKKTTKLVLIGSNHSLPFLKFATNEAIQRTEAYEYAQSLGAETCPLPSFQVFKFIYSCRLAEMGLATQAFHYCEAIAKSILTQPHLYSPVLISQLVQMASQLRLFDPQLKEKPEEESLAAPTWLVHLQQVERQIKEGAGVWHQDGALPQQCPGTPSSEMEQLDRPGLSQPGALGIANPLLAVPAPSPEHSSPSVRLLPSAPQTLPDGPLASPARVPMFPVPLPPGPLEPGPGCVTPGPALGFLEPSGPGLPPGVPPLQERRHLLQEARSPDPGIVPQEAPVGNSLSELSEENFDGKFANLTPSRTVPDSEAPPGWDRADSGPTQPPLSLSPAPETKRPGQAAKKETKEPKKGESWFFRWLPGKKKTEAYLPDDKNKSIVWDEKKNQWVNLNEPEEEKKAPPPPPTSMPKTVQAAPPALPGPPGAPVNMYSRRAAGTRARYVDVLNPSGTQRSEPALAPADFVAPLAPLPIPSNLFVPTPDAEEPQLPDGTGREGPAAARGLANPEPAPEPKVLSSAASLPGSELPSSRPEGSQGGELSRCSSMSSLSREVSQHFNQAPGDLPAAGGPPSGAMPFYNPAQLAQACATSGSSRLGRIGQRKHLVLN
inactive: erlotinib 0.006 | [1] -0.019 | [2] 0.025 | [3] -0.016 | [4] -0.031 | [5] -0.038 | [6] -0.085 | [7] -0.022 | [8] 0.002 | IRAK-1-4 Inhibitor I -0.005 | ibrutinib 0.035 | [9] -0.021 | ralimetinib -0.013 | [10] 0.015 | [11] 0.01 | [12] 0.019 | [13] 0.004 | [14] -0.121 | [15] 0.011 | [16] -0.031

SAR1A (UniProt Q9NR31)
Chain of UniProt Q9NR31 (Q9NR31 whole entry, looked up): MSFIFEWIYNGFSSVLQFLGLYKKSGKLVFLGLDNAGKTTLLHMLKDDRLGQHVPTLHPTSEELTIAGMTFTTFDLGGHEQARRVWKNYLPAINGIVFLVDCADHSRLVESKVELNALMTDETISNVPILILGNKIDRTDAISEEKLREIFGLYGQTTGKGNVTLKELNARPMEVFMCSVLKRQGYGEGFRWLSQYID
inactive: erlotinib -0.268 | [1] -0.112 | [2] 0.05 | [3] -0.019 | [4] -0.063 | [5] -0.056 | [6] 0.048 | [7] -0.08 | [8] 0.001 | IRAK-1-4 Inhibitor I -0.029 | ibrutinib -0.082 | [9] -0.105 | ralimetinib 0.027 | [10] -0.028 | [11] 0.026 | [12] 0.163 | [13] -0.042 | [14] 0.021 | [15] -0.045 | [16] 0.112

RAI14 isoform 2 (UniProt Q9P0K7)
inactive: erlotinib 0.015 | [1] 0.006 | [2] -0.007 | [3] 0.004 | [4] 0.001 | [5] 0.021 | [6] 0.02 | [7] 0 | [8] -0.018 | IRAK-1-4 Inhibitor I -0.028 | ibrutinib -0.019 | [9] -0.007 | ralimetinib -0.011 | [10] -0.01 | [11] -0.004 | [12] 0.017 | [13] -0.024 | [14] 0.01 | [15] 0.024 | [16] 0.001

RAD50 isoform 2 (UniProt Q92878)
Chain of UniProt Q92878 (Q92878 whole entry, looked up): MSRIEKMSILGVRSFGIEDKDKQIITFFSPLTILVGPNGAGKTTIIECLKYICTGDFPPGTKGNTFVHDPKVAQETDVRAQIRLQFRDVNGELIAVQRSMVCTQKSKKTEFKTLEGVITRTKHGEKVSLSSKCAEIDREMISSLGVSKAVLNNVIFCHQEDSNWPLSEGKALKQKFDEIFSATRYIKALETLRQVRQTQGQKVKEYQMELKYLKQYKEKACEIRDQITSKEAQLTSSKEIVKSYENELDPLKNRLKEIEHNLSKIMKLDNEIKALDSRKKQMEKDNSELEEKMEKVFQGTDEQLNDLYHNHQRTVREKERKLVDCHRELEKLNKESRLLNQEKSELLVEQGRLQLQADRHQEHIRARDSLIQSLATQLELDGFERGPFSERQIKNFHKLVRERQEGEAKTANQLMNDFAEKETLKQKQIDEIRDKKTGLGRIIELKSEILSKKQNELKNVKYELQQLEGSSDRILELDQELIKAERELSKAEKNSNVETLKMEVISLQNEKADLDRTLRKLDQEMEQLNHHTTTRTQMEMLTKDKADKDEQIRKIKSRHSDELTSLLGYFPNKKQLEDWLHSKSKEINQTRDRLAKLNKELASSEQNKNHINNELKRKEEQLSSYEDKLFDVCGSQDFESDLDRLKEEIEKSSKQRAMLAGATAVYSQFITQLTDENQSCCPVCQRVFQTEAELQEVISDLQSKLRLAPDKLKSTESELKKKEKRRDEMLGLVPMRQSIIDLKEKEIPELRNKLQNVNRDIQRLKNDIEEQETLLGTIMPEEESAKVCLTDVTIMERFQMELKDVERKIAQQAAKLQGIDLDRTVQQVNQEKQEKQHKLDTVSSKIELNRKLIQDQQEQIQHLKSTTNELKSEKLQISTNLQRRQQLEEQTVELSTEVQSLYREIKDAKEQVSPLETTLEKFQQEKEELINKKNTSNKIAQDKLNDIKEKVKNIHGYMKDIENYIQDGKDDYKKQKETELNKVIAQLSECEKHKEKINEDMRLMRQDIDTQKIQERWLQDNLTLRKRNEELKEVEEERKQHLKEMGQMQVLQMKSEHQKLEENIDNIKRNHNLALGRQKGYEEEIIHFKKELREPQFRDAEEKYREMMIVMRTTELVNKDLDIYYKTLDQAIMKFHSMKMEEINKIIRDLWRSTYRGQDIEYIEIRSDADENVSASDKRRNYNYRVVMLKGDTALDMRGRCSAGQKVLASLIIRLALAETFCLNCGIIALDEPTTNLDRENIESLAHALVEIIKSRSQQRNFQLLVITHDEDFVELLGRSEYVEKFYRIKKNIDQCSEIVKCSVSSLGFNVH
inactive: erlotinib -0.009 | [1] -0.007 | [2] 0.019 | [3] 0.006 | [4] -0.014 | [5] -0.023 | [6] -0.039 | [7] 0.005 | [8] -0.01 | IRAK-1-4 Inhibitor I -0.054 | ibrutinib 0.002 | [9] -0.01 | ralimetinib 0.01 | [10] 0.018 | [11] 0 | [12] -0.001 | [13] 0.03 | [14] 0 | [15] 0.017 | [16] -0.006

RFC3 (UniProt P40938)
inactive: erlotinib 0.05 | [1] 0.01 | [2] -0.034 | [3] 0.024 | [4] 0.005 | [5] 0.005 | [6] -0.027 | [7] -0.002 | [8] 0.049 | IRAK-1-4 Inhibitor I 0.028 | ibrutinib 0.024 | [9] 0.131 | ralimetinib 0.03 | [10] -0.012 | [11] -0.04 | [12] 0.004 | [13] -0.034 | [14] 0.002 | [15] 0.042 | [16] -0.008

RCOR1 (UniProt Q9UKL0)
inactive: erlotinib -0.023 | [1] 0.065 | [2] -0.004 | [3] -0.053 | [4] -0.051 | [5] 0.005 | [6] -0.035 | [7] -0.008 | [8] 0.017 | IRAK-1-4 Inhibitor I 0.003 | ibrutinib 0.016 | [9] -0.001 | ralimetinib 0.023 | [10] -0.028 | [11] 0.264 | [12] 0 | [13] 0.013 | [14] -0.049 | [15] 0.02 | [16] 0.021

RAP1GAP isoform 4 (UniProt P47736)
inactive: erlotinib 0.087 | [1] -0.028 | [2] -0.011 | [3] -0.018 | [4] -0.019 | [5] -0.012 | [6] -0.005 | [7] 0.02 | [8] 0.056 | IRAK-1-4 Inhibitor I 0.041 | ibrutinib -0.024 | [9] 0.018 | ralimetinib 0.068 | [10] -0.037 | [11] 0.051 | [12] 0.003 | [13] -0.008 | [14] 0.056 | [15] -0.009 | [16] -0.012

SCAF1 (UniProt Q9H7N4)
inactive: erlotinib 0.016 | [1] 0.113 | [2] 0.066 | [3] 0.218 | [4] 0.025 | [5] -0.022 | [6] 0.033 | [7] 0.047 | [8] 0.041 | IRAK-1-4 Inhibitor I 0.081 | ibrutinib 0.219 | [9] -0.054 | ralimetinib -0.025 | [10] 0.171 | [11] 0.042 | [12] 0.065 | [13] -0.06 | [14] 0.056 | [15] 0.056 | [16] 0.002

SESN2 (UniProt P58004)
inactive: erlotinib 0.043 | [1] 0.102 | [2] -0.007 | [3] -0.017 | [4] 0.023 | [5] -0.037 | [6] -0.07 | [7] 0.051 | [8] -0.014 | IRAK-1-4 Inhibitor I -0.048 | ibrutinib -0.001 | [9] -0.038 | ralimetinib 0.018 | [10] 0.007 | [11] 0.019 | [12] -0.051 | [13] -0.064 | [14] 0.008 | [15] 0.078 | [16] 0.205

SAR1B (UniProt Q9Y6B6)
inactive: erlotinib -0.143 | [1] 0.011 | [2] 0.042 | [3] -0.046 | [4] -0.065 | [5] -0.045 | [6] 0.029 | [7] -0.126 | [8] 0.025 | IRAK-1-4 Inhibitor I 0.041 | ibrutinib 0.02 | [9] -0.094 | ralimetinib 0.045 | [10] -0.032 | [11] 0.093 | [12] 0.154 | [13] -0.018 | [14] 0.026 | [15] -0.065 | [16] 0.077

ROCK1 (UniProt Q13464)
inactive: erlotinib -0.01 | [1] 0.029 | [2] 0 | [3] 0.075 | [4] -0.036 | [5] -0.004 | [6] -0.041 | [7] 0.008 | [8] 0.075 | IRAK-1-4 Inhibitor I 0.004 | ibrutinib -0.002 | [9] -0.027 | ralimetinib -0.005 | [10] -0.021 | [11] -0.003 | [12] 0.096 | [13] -0.041 | [14] 0.006 | [15] 0.024 | [16] 0.002
